Experimental data reported in PubChem BioAssay.

These compounds were tested against Tumor necrosis factor receptor superfamily member 10B (Homo sapiens) (UniProt O14763) (assay: caspase-8 TRAIL sensitization, hit retest, confirmation, cell-based, NB7+caspase-8, with/without TRAIL, luminescence panel (AID 651596)). Settings: NB7 neuroblastoma + caspase-8, TRAIL sensitization, luminescence viability, with TRAIL, mean of runs, at 10 µM, stronger effect = higher value; in the data active = activity above about 50%; inactive = the rest.
Tumor necrosis factor receptor superfamily member 10B (Homo sapiens), sequence (O14763 whole entry, looked up): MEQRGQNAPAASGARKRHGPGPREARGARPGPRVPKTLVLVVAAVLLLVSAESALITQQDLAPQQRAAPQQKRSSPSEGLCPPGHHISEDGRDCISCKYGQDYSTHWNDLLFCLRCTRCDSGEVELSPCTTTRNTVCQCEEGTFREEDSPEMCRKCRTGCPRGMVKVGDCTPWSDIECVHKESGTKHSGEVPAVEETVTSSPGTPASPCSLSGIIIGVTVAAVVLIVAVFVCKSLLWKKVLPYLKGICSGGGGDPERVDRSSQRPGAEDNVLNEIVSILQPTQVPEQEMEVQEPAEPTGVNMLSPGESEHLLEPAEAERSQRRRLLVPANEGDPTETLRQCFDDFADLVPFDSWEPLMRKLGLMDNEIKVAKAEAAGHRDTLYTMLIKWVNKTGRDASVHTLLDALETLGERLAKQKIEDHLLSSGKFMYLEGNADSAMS

| SMILES | activity [%] |
| --- | --- |
| O=C(N/N=C/c1cccs1)c1n[nH]c2c1CCCC2 | 81 |
| Cc1ccccc1OCC(O)CNC1CCC(NCC(O)COc2ccccc2C)CC1 (stereo not given) | 94.4 |
| c1cc2c(cc1C1=NNC(=NC3CC3)SC1)OCCO2 | 93.3 |
| CCOC(=O)c1cnc(Nc2nc3ccccc3o2)nc1C | 92.1 |
| Cc1ccc2nc(NC(=O)c3ccccn3)sc2c1 | 94 |
| CCOc1ccc(-c2ccc(SC)nn2)cc1 | 95.2 |
| Cc1cccc(/C=N/Nc2ccc3ccccc3n2)c1 | 82.4 |
| CN1CCN(c2ccc(-c3ccc4ccccc4n3)cc2)CC1 | 88.5 |
| Cc1cc(C(=O)CN2C(=O)c3ccccc3S2(=O)=O)c(C)n1CC1CCCO1 (stereo not given) | 87.9 |
| O=C1c2cccc3cc([N+](=O)[O-])cc(c23)C(=O)N1CCN1CCCC1 | 41.1 |
| Cc1cc(C(=O)COC(=O)c2ccccc2O)c(C)n1Cc1cccs1 | 95.7 |
| O=c1c(Cl)c(N2CCCCC2)cnn1-c1nc2ccccc2[nH]1 | 96.4 |
| C(=NN1CCCCCC1)c1ccc2ccccc2n1 | 95.4 |
| CC(=O)c1cccc(-c2ccnc3c2CC(C(=O)Nc2cccc(NS(C)(=O)=O)c2)O3)c1 (stereo not given) | 74.9 |
| COc1ccc(/C=C/c2nc3ccccc3n2C)cc1 | 97.2 |
| C(=NNc1ccc2ccccc2n1)c1ccccn1 | 82.5 |
| O=C(NCCc1ccccc1F)c1ccc2c(c1)OCCO2 | 90.4 |
| C=CCn1c(C)cc(C(=O)CN2C(=O)c3ccccc3S2(=O)=O)c1C | 88.8 |
| CN(C)CCCN(C(=O)c1ccc(S(=O)(=O)N2CCc3ccccc3C2)cc1)c1nc2ccc(F)cc2s1 | 48.5 |
| O=C(Cn1ncc(Cl)c(Cl)c1=O)N1CCc2ccccc21 | 99.5 |

| SMILES | activity [%] |
| --- | --- |
| C(=N\Nc1nc2ccccc2[nH]1)/c1ccccn1 | 92 |
| O=C(CCl)Nc1ccccc1Sc1ccc(Cl)cc1 | 99.2 |
| CCc1ccc(C(=O)Nc2nc3ccccc3[nH]2)cc1 | 98.2 |
| COCCn1c(C)cc(C(=O)COC(=O)c2cccc(O)c2)c1C | 86.2 |
| C/C(=N\NC(=O)c1n[nH]c2c1CCC2)c1cccs1 | 80.4 |
| CC(=O)n1cc(N(C(=O)CCl)c2ccc(C)cc2)c2ccccc21 | 99.6 |
| C=C1CC2(OC1=O)c1ccccc1CCc1ccccc12 | 97.2 |
| NC(C(=O)O)C1ON=C(Cl)C1O (stereo not given) | 82.5 |
| COc1ccc(N(C(=O)CCl)C(C(=O)NC2CCCCC2)c2cccnc2)cc1 (stereo not given) | 99.5 |
| CC1=CC2C(C(O)CC3(C)C2CC(C)C32OCOC23COCO3)C2(C)C/C(=C\O)C(=O)C=C12 (stereo not given) | 94.3 |
| COc1ccc(OCc2cccc(C(=O)O)c2)cc1 | 62.9 |
| O=C(Nc1ccccn1)c1cc2ccccc2o1 | 90.3 |
| O=C(CN1C(=O)c2ccccc2S1(=O)=O)c1ccc2c(c1)OCCCO2 | 95.4 |
| Cc1ccc(C(=O)Nc2ncc([N+](=O)[O-])s2)cc1 | 68 |
| CCOc1ccc(NC(=O)c2ccccn2)cc1 | 92.4 |
| COc1cccc(NC(=O)c2nc(S(C)(=O)=O)ncc2Cl)c1 | 13.1 |
| CC(C)(C)C(=O)Nc1ccc(NC(=O)c2ccco2)nc1 | 98.7 |
| C/C(=N/NC(=O)c1cc(C2CC2)[nH]n1)c1cccs1 | 70.8 |
| Cc1ccccc1-c1nc(-c2ccccn2)no1 | 88.8 |
| OCC1OC(n2ccc3c(NO)ncnc32)C(O)C1O (stereo not given) | 98.8 |
